Pf growth 96h = P. falciparum growth inhibition at 96 hour, primary screen for plastid delayed-death inhibitors. P. falciparum luciferase reporter growth, 96 h. Potency, µM (series often up to 28.7 µM), inactives show at the top dose activity change, negative = inhibition, actives largely listed as inhibitors. hit rate 6.9% among 320,000. AID 504834; also: potency is read from the fitted curve at half-maximal effect; % is scaled to controls: 0 for no effect and ±100 for the full control effect
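96 h incubation, 37 C, 5% CO2, of luciferase-reporter P. falciparum-infected RBCs (2% hematocrit, 0.05% parasitemia final) with test compounds; endpoint luminescence.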
Pf growth 48h = P. falciparum growth inhibition at 48 hours (one generation). P. falciparum luciferase growth in erythrocytes, 48 h. hit rate 5.9% among 310,000. AID 504832. Potency, µM (series often up to 28.7 µM), inactives show at the highest dose activity change, negative = inhibition, usual class: inhibitors; also: potency is read from the fitted curve at half-maximal effect; % is scaled to controls: 0 for no effect and ±100 for the full control effect
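Erythrocytes infected with P. falciparum carrying an integrated firefly luciferase reporter (2% hematocrit, 0.1% parasitemia final) were exposed to compounds in RPMI 1640 with 0.5% Albumax at 37 C, 5% CO2. Growth inhibition was scored as reduced luminescence.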
AMA1 RON2 block = disrupts binding of P. falciparum AMA1 to RON2; AlphaScreen AMA1-biotinylated RON2 peptide binding; Potency, µM (series often up to 58.2 µM), for the others: at the top dose activity change, negative = inhibition, actives largely listed as inhibitors; hit rate 0.2% among 360,000; AID 720542;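 also: potency is read from the fitted curve at half-maximal effect; 0% = vehicle wells and -100% = peptide control; nearly all actives have a fitted effect of over 45% in size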
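AMA1 (3D7) with his tag at 25 nM final met compounds first, then biotinylated RON2 peptide at 25 nM; detection used donor plus acceptor beads, 10 µg/mL apiece, read by AlphaScreen after 30 min at room temperature.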
HCV inhibitor = inhibitors of hepatitis C virus infection; Huh7.5.1 HCVcc-Cre infection, luciferase reporter, 44 h; Potency, µM (series often up to 41.8 µM), inactives show at the highest dose activity change, negative = inhibition, actives largely listed as inhibitors; hit rate 3.4% among 340,000; AID 651820; also: potency is read from the fitted curve at half-maximal effect; % is scaled to controls: 0 for no effect and ±100 for the full control effect
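A cell-based infection assay in which seeded cells (1,000 per well) receive test compound after 4 h, are inoculated with HCVcc-Cre at approximately 0.5 moi, and are incubated 44 h before luminescence detection.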
CLK4 ADP-Glo = CLK4 (human) kinase inhibition, ADP-Glo confirmation; shares compounds with Pf growth 48h; recombinant Clk4, RS peptide, ADP-Glo luminescence; Potency, µM (series often up to 80 µM), for inactives: at the top dose activity, negative = inhibition, most hits filed as inhibitors; hit rate 80% among 65
Target sequence (Q9HAZ1 whole entry, looked up): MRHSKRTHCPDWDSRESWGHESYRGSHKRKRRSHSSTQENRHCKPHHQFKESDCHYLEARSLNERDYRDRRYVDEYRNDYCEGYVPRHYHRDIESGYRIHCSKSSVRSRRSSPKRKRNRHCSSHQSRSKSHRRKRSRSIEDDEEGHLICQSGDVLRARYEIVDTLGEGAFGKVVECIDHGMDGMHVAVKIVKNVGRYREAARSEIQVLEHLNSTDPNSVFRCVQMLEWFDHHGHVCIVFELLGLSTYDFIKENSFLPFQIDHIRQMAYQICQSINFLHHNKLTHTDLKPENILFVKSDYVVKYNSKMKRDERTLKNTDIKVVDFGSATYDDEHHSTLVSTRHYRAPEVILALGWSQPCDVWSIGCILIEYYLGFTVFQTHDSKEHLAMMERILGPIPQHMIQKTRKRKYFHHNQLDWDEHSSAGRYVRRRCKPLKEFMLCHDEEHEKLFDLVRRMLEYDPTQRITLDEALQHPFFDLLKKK
CLK4 ADP FP = confirmation of human CDC-like kinase 4 (CLK4) inhibitors | shares compounds with Pf growth 48h | recombinant Clk4, ADP Transcreener FP, RS peptide | Potency, µM (highest dose often 80 µM), inactives show at the top dose activity, negative = inhibition, most hits filed as inhibitors | hit rate 70% among 65 | AID 1983
HCV inh confirm = HCV inhibition, cherry-pick confirmation; shares compounds with HCV inhibitor; HCVcc-Cre infectious virus cell assay, luciferase, inhibition; Potency, µM (doses to about 41.8 µM), for the others: at the highest dose activity, negative = inhibition, hits mostly inhibitors; hit rate 78% among 640; AID 720575; also: potency is read from the fitted curve at half-maximal effect; nearly all actives have a fitted effect of over 80% in size
HCV cytotox = host cell cytotoxicity counter-screen for HCV inhibitors. shares compounds with HCV inhibitor. HCV host cell line cytotoxicity counterscreen. Potency, µM (titrated, usually from 41.8 µM), for the others: at the highest dose activity change, negative = cytotoxicity, actives largely listed as inhibitors. hit rate 22% among 640. AID 720576;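 also: potency is read from the fitted curve at half-maximal effect; 44 h compound exposure; % is scaled to controls: 0 for no effect and ±100 for the full control effect; nearly all actives have a fitted effect of over 55% in size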
* marks the source's active call; other numbers are inactive results; ? = inconclusive; · = not tested or not shown; [ ] = dose if it differs, or a comment. An excerpt weighted towards active compounds, which were near 11% of everything screened. Calls follow the shape of the dose curve; as a rule, active = well fitted curve in the direction sought with a large enough effect; inconclusive = small, poorly fitted or top-dose-only effect, or another doubt; inactive = no such curve, though single readings can be large; an effect the other way counts as inactive or inconclusive.

SMILES | Pf growth 96h | Pf growth 48h | AMA1 RON2 block | HCV inhibitor | CLK4 ADP-Glo | CLK4 ADP FP | others
CN(Cc1ccco1)c1ncnc2ccc(-c3ccc4c(c3)OCO4)cc12 | ? | ? | · | · | 0.063µM* | 0.05µM*
COc1ccc(C)cc1NC(=O)c1cc(S(=O)(=O)N2CCCC2)cn1C | ? | -9% | -7% | -2% | · | ·
Cc1ccc(C(=O)N/C(=C\c2ccc(Cl)cc2)C(=O)NCCN2CCOCC2)cc1 | ? | -4% | 13% | -7% | · | ·
N#Cc1c(NC(=S)NC(=O)c2ccccc2)sc2c1CCCC2 | ? | 35% | 46% | 10% | · | ·
COCCN(C(=O)c1ccc(N(C)S(=O)(=O)c2ccc(C)cc2)cc1)c1c(N)n(CC(C)C)c(=O)[nH]c1=O | · | · | 5% | 15% | · | ·
c1cncc(CNc2ncnc3ccc(-c4ccco4)cc23)c1 | ? | ? | · | · | 2.8µM* | 8.9µM*
CN(Cc1ccco1)c1ncnc2ccc(-c3ccc4c(ccn4C)c3)cc12 | 9.3µM* | 10µM* | · | · | 14µM* | ?
c1ccc(CN2CCC3CC2c2c3cccc2N2CCOCC2)cc1 (stereo unspecified) | · | · | -6% | · | · | ·
Fc1cccc(CNc2ncnc3ccc(-c4ccccc4Cl)cc23)c1 | 2.1µM* | 5.9µM* | · | · | 7.9µM* | 10µM*
COc1c(Br)cc(C(N)=O)cc1OCc1ccccc1 | -4% | -11% | -8% | ? | · | ·
CSC1=Nc2sc3c(c2C2=NCCN12)CC(C)(C)OC3 | · | · | 0% | -26% | · | ·
Cc1csc(CNc2ncnc3ccc(-c4ccc5c(ccn5C)c4)cc23)c1 | 5.9µM* | 3.7µM* | · | · | 14µM* | 40µM*
COc1cc2[nH]c3c(Cl)ncnc3c2cc1OC | ? | ? | -4% | -21% | · | ·
CCN(CC)S(=O)(=O)c1ccc(-n2cnc3cc(C)c(C)cc32)nc1 | ? | ? | 3% | ? | · | ·
c1ccc(C2COC(c3cccs3)=N2)cc1 (stereo unspecified) | 24% | 0% | 6% | 8% | · | ·
Cn1nc(C(=O)NCC(=O)Nc2ccc(F)c(F)c2)ccc1=O | · | · | -5% | · | · | ·
O=C(c1ccoc1)N1CCC2(CC1)Oc1ccc(Cl)cc1C(=O)C21CC(c2cccnc2)=NO1 (stereo unspecified) | ? | ? | -6% | 9% | · | ·
CC1=C(C(=O)N2CCOCC2)CC(CC(=O)NC2CC2)C(=O)N1Cc1ccccc1 (stereo unspecified) | · | · | 33% | · | · | ·
CCN(CC(=O)Nc1ccc([N+](=O)[O-])cc1OC)c1ccccc1 | 9.3µM* | ? | -16% | 3.2µM* | · | · | HCV inh confirm=14µM*;HCV cytotox=-15%
CCOC(=O)c1oc2ccccc2c1COC(=O)C(C)NC(=O)c1ccco1 (stereo unspecified) | -25% | -5% | -6% | -22% | · | ·
Cc1cccc(-c2ccc3ncnc(N(C)Cc4ccco4)c3c2)c1 | ? | 12µM* | · | · | 2.5µM* | 3.2µM*
Cc1cccc(CNc2ncnc3ccc(-c4ccccc4Cl)cc23)c1 | 1.5µM* | 5.2µM* | · | · | 7.9µM* | ?
Cc1cccc(-c2ccc3ncnc(NCc4cc(C)cs4)c3c2)c1 | 9.3µM* | 12µM* | · | · | 14µM* | ?
Oc1ccc(Br)cc1-c1ccn[nH]1 | 30% | 23% | 58% | ? | · | · | HCV inh confirm=-28%;HCV cytotox=-20%
CCC(=NCCC(c1ccccc1)c1ccccc1)c1c(O)n(C)c(=O)n(C)c1=O | 30% | 1% | -9% | 0% | · | ·
SMILES | Pf growth 96h | Pf growth 48h | AMA1 RON2 block | HCV inhibitor | CLK4 ADP-Glo | CLK4 ADP FP | others
Cc1cccc(CNc2ncnc3ccc(-c4cccc(Cl)c4)cc23)c1 | 4.1µM* | 6.6µM* | · | · | 13µM* | ?
COc1ccc(OCc2cc(C(=O)N3C[C@H]4CC[C@H]3C4)no2)c(Cl)c1 | 4% | 43% | 8% | -26% | · | ·
NC(=O)CC1C(=O)N(c2ccccc2)C(=S)N1NC(=O)c1ccccc1 (stereo unspecified) | 305% | 166% | 88% | 3% | · | ·
COc1cc(/C=N/NC(=O)c2nnn(-c3nonc3N)c2C)ccc1OCc1ccc(Cl)cc1 | · | · | -6% | · | · | ·
CC(OC(=O)C1CCN(c2ccc(C(F)(F)F)cn2)CC1)C(=O)c1ccccc1 (stereo unspecified) | 10% | -6% | -11% | -7% | · | ·
COc1cccc(-c2ccc3ncnc(NCc4cccnc4)c3c2)c1 | ? | ? | · | · | 2.5µM* | 4.5µM*
c1csc(CNc2ncnc3ccc(-c4ccc5c(c4)OCO5)cc23)c1 | ? | ? | · | · | 0.071µM* | 0.045µM*
Cc1csc(CNc2ncnc3ccc(-c4ccco4)cc23)c1 | 7% | ? | · | · | -2% | -9%
Cc1cccc(CNc2ncnc3ccc(-c4ccc5c(c4)OCO5)cc23)c1 | 3.3µM* | 5.9µM* | · | · | 0.11µM* | 0.1µM*
CC(C)Cn1c(N)c(C(=O)CSc2ccccc2)c(=O)n(C)c1=O | 2% | 21% | 3% | ? | · | · | HCV inh confirm=7.9µM*;HCV cytotox=?
Fc1cccc(CNc2ncnc3ccc(-c4cccnc4)cc23)c1 | 15µM* | ? | · | · | 2.8µM* | 6.3µM*
COc1ccc(Cl)cc1NC(=O)C(C)OC(=O)C1=NNC(=O)CC1 (stereo unspecified) | -13% | 22% | 0% | ? | · | · | HCV inh confirm=?;HCV cytotox=-14%
Cc1ccc(NC(=S)N2CCN(S(=O)(=O)c3ccc(F)cc3)CC2)cc1 | ? | ? | -4% | 12% | · | ·
Cc1ccccc1C(=O)Nc1ccccc1-c1nnn(CC(=O)Nc2ccc3c(c2)OCCO3)n1 | 91% | ? | 8% | 5µM* | · | · | HCV inh confirm=?;HCV cytotox=-11%
Cc1cccc(OCCSc2nncn2C)c1 | -8% | 65% | 7% | -16% | · | ·
CN(Cc1ccco1)c1ncnc2ccc(-c3cccc(Cl)c3)cc12 | 9.3µM* | 6.6µM* | · | · | 1.4µM* | 1.6µM*
Cc1cccc(-c2ccc3ncnc(NCc4cccc(F)c4)c3c2)c1 | 1.3µM* | 0.042µM* | · | · | 4µM* | 7.9µM*
CC1CC(C)C(=O)C(C(CC2CC(=O)NC(=O)C2)OC(=O)CC(=O)c2ccccc2)C1 (stereo unspecified) | · | · | -14% | 5µM* | · | · | HCV inh confirm=13µM*;HCV cytotox=26%
Cc1csc(CNc2ncnc3ccc(-c4cccc(Cl)c4)cc23)c1 | 2.3µM* | 7.4µM* | · | · | 13µM* | ?
CN(C)C(=O)COC(=O)Cc1ccc(OC(=O)c2ccc(N=C(N)N)cc2)cc1 | ? | -21% | · | · | · | ·
COC(=O)c1cccn(CC(=O)c2ccc(Cl)cc2)c1=O | 4% | -4% | -6% | 11% | · | ·
CCN[C@@H]1C[C@H](C)S(=O)(=O)c2sc(S(N)(=O)=O)cc21 | ? | -16% | · | · | · | ·
c1csc(CNc2ncnc3ccc(-c4ccoc4)cc23)c1 | ? | ? | · | · | 0.22µM* | 0.25µM*
